The record followed here is paper PMC5540273 (PLoS ONE, 2017).

For test [1], the system named is EPHA7.
The test system of test [2] is EPHA8.
Test [3] has as its system EPHB2.
Test [4] deals with HIPK3.
For test [5], the system named is T1, ERK1.
T1 construct: gene MAPK3

In test [6] the test system is T2, ERK5.
T2 construct: gene MAPK7

Test [7] has as its system FRK.
In test [8] the test system is T3, ERK8.
T3 construct: gene MAPK15

Test [9] has as its system ERN1.
The test system of test [10] is FGFR2.
Test [11] deals with FLT3.

In general, Kd refers to the concentration at which binding is half-saturated. Low readings indicate a tighter complex, high ones a looser complex.
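Further: kd values determined as follow-up on hits from a single-replicate KINOMEscan panel screen.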

As for `Cn1ccc2ncnc(Nc3ccc(Oc4cccc(Cl)c4)c(Cl)c3)c21`, the Kd in test [1] and in [2] was greater than 10 µM throughout.
The compound `Cc1ccc(O)cc1Nc1cc(C(F)(F)F)nc2ccc(-c3ccncc3)cc12` [GW630823] returned an equilibrium dissociation constant (Kd) in test [1] greater than 10 µM.
For the compound `CC(C)(C)OC(=O)NC1CCCN(c2cc(-c3ccc4c(N)n[nH]c4c3)nc(N)n2)C1` (stereo not shown) [GSK2286096], the Kd in test [3] is greater than 10 µM.
On to `Nc1n[nH]c2nnc(-c3ccccc3)cc12` [SB-517389], for which the Kd in test [3] is greater than 10 µM; in [4], 0.29 µM.
In test [5], `O=C(Nc1ccccc1F)NC1CCN(c2ccnc(Nc3ccc(F)cc3)n2)C1` (stereo not shown) [GSK1379722] registered a Kd greater than 10 µM.
With `Nc1nc(-c2ccc3c(N)n[nH]c3c2)cc(N2CCC[C@@H](C(=O)Nc3ccccc3)C2)n1.O=C(O)C(F)(F)F.O=C(O)C(F)(F)F` [GSK2288359], in test [5], the Kd is 5.3 µM.
In turn, `Cc1ccc(C)c(NC(=O)NCCNc2ccnc(Nc3ccc(F)cc3)n2)c1` [GSK1379878] returned a Kd in test [6] greater than 10 µM.
For the compound `Cc1ccc(NC(=O)c2cccc(C#N)c2)cc1-c1ccc(C(=O)Nc2ccncc2)cc1` [GSK1398463], the Kd is greater than 10 µM in test [6] and 0.19 µM in test [7].
On to `c1ccc(-c2ccc3c(-c4ccnc(Nc5ccc6c(c5)OCCO6)n4)cnn3n2)cc1` [GW818941], for which, in test [8], the affinity, expressed as Kd, was 0.67 µM.
Turning to `O=C(Nc1ccccc1)Nc1ccc(Oc2ccc3nccn3n2)cc1`, the Kd in test [9] was greater than 10 µM.
As for `CCC(CC)(CC)n1cnc2c(N)ncnc21` [SKF-97620], the Kd in [10] was greater than 10 µM.
Same read-out and setting: the figure for `FC(F)(F)c1ccc(-c2nn3ncccc3c2-c2ccnc(Nc3cccc(C(F)(F)F)c3)n2)cc1` [GW828205] is greater than 10 µM.
In [11], `O=C(Nc1n[nH]c2nc(-c3ccco3)c(Br)cc12)c1ccc(CN2CCCC2)cc1.O=C(O)[C@H](O)[C@@H](O)C(=O)O` [SB-742352] had a dissociation constant (Kd) of 0.045 µM. This lies in the double-digit nanomolar range.
